Among all 65,000 compounds or so, about 2,100 (3.2%) showed an effect of 50% or more. The median lay at about -52%. This is one part of a sample in which strong results are shown more often than they occur.
These compounds were tested on Plasmodium falciparum (assay: Screen against P. falciparum Asexual Blood Stage (ABS), at 5uM). Settings: tested at 5 uM.
Format: functional, Dd2

| SMILES | INHIBITION |
| --- | --- |
| O=S(=O)(NCC(c1ccsc1)N1CCCCCC1)c1cccs1 (stereo not given) | 85.5% |
| c1[nH]c(CC2CCCC2)nc1CN1CCCC2(CCOC2)C1 (stereo not given) | 82.2% |
| Cc1[nH]c2c(C)cccc2c1CC(=O)N(C)CCN(C)C | 46.3% |
| COc1ccc(C(=O)C2CCCN(Cc3cccc(F)c3)C2)c(OC)c1 (stereo not given) | 23.9% |
| Cc1cc(C(=O)N2CC[C@@H](N(C)C)[C@@H]2Cc2ccccc2)no1 | 74.4% |
| CCCNC1(c2ccc(Cl)cc2)CCOCC1 | 67.7% |
| CCCN1CCC2(Cc3ccccc3NC2=O)C1 (stereo not given) | -3.59% |
| c1ccc(CNc2ncc(CN3CC[C@@H]4CC[C@H](C3)N4)cn2)cc1 | -65% |
| NCC(=O)N1CCCC1c1ccc(C(=O)NCc2ccoc2)s1 (stereo not given) | 92.6% |
| CCc1nc(CNC(C)Cn2cccn2)cs1 (stereo not given) | -78.5% |
| Cc1ccc(CC(=O)N2CCN(CC(O)c3ccccc3)CC2)cn1 (stereo not given) | -130% |
| OC[C@H]1CN2CCN(c3ccccn3)C[C@@H]2[C@@H]1c1ccccc1 | -11.3% |
| O=C1CO[C@@H]2CN(Cc3nccs3)C[C@H]2N1Cc1ccncc1 | -59.6% |
| Cc1nc(CN2CCN(C(=O)Cc3cccc(Cl)c3)CC2)no1 | -18.4% |
| Cc1nc(C(=O)N[C@H]2COC[C@@H]2N2CCCCC2)cs1 | -260% |
| Cc1noc(C)c1CN1CCN(C)c2ncccc2C1 | -31.9% |
| CC(C)CCNc1c(C#N)c2c(c3nncn13)CN(C)CC2 | -35.1% |
| COc1c(Br)cc(Br)cc1CNC(C)Cn1cccn1 (stereo not given) | 17.9% |
| Cn1cncc1CN1C[C@@H]2OCCN(c3ncccn3)[C@@H]2C1 | -99.1% |
| CCN1CCNC(=O)C12CCN(C(=O)c1ccccn1)CC2 | -86.3% |
| CC(=O)N1CCC2(CCN(CC(C)C)C2)C1 (stereo not given) | -17.7% |
| COc1ccc2c(c1)c(C(=O)Nc1n[nH]c(C(C)C)n1)cn2C(C)C | 22.8% |
| Cn1ccnc1CN1CC2(CCN(Cc3ccncc3)C2)C1 | -45.8% |
| COc1ccc(CN2C[C@H]3CCC[C@@H](CN(C)C)[C@H]3C2)cn1 | 50% |
| Cc1noc(C)c1CN1CC[C@H]2C[C@H](c3ccncn3)O[C@@H]2C1 | -66.9% |

| SMILES | INHIBITION |
| --- | --- |
| Cc1nc(CN2CCO[C@@H]3CC(COc4ccccn4)C[C@H]32)cs1 (stereo not given in full) | -52.4% |
| COCCN1C[C@@H]2[C@@H](OC)CCN(Cc3ccncc3)[C@@H]2C1 | 24.3% |
| Fc1ccccc1CO[C@@H]1C[C@H]2CN(c3ncccn3)CCN2C1 | -67.9% |
| Cc1nc(N)nc(C)c1CC(=O)N1CCCN(CC2CC2)C(C(C)C)C1 (stereo not given) | -198% |
| Cn1cc(CN2CCCC(CCc3c(F)cccc3F)C2)cn1 (stereo not given) | 79.3% |
| c1cnc(N2CCO[C@H]3CN(Cc4ccsc4)C[C@H]32)nc1 | 35.9% |
| O=C1CO[C@H]2CN(Cc3cccnc3)C[C@H]2N1 | -119% |
| CN(Cc1ccccc1)c1ncccc1CNC1CN2CCC1CC2 (stereo not given) | 62.6% |
| Fc1cnc(N2C[C@H]3CN(Cc4cccc(F)c4)C[C@H]3C2)nc1 | 21.5% |
| COc1ccc(CN2C[C@H]3CCC[C@@H](CN(C)C4CC4)[C@H]3C2)cn1 | 78.2% |
| C[C@H]1C[C@@H]2CCN(CC3CCOCC3)C[C@H]2O1 | -49.5% |
| Cc1cc(CN2C[C@@H]3COC[C@@H](C(=O)N4CCCCO4)[C@@H]3C2)no1 | -31.1% |
| c1cnc(N2CCOCC3(CCCN(Cc4cc[nH]n4)C3)C2)nc1 (stereo not given) | -63.1% |
| O=C(Cc1ccccc1)N1C[C@@H]2OCCN(CC3CCCO3)[C@@H]2C1 (stereo not given in full) | -34.5% |
| O=C1CC2(CCN(Cc3cccnc3)C2)CN1c1cccc(F)c1 (stereo not given) | -34.7% |
| CCN1CCC12CCN(C(=O)c1cc(C)on1)C2 (stereo not given) | -10.1% |
| CC(C)(C)c1n[nH]c(C2CN(CC3CCC3)CCO2)n1 (stereo not given) | -108% |
| COc1ccccc1CCN[C@@H]1c2ccccc2C2(CCNCC2)[C@H]1O | 81.5% |
| COCCNC(=O)[C@H]1CN2CCC1C[C@@H]2Cn1cc(C(C)(C)C)nn1 (stereo not given in full) | -65.8% |
| OCc1csc(N2CCCC(COc3cccc(F)c3)C2)n1 (stereo not given) | 81.2% |
| CN(Cc1nc(C2CC2)no1)C(=O)CN1CC(c2ccccc2)CC1=O (stereo not given) | -52.4% |
| Nc1cc(-c2c[nH]nc2C2CCCN2CCCc2ccccc2)ccn1 (stereo not given) | 77.3% |
| CC(O)CN1CCC(CNCc2cccc(Cl)c2)CC1 (stereo not given) | 87.9% |
| Cc1ccc(CN(CCN(C)C)Cc2c(C)nc3sccn23)o1 | 84.6% |
| CO[C@@H]1CCN(Cc2cccs2)[C@@H]2CN(Cc3ccncc3)C[C@@H]21 | 53.8% |

Source: ChEMBL document CHEMBL4513216, “Probing the Open Global Health Chemical Diversity Library for Multistage-Active Starting Points for Next-Generation Antimalarials” (ACS Infect Dis, 2020)
